D1 antag: Antagonist of Human D 1 Dopamine Receptor: qHTS | activity change, negative = inhibition, % at 10 µM | D(1A) dopamine receptor (Homo sapiens), P21728 | HEK293 TREx D1 cells, calcium flux, dopamine EC80; hits give low values | AID 504652, 2011 | hit rate 3.2% among 360,000; in the data active = activity change below about -30%
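Using tetracycline-induced force-coupled D1 Hek293 cells and a calcium dye, signals were followed for 180 s after compound, then for 180 s after EC80 dopamine, to detect inhibitors.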
D3 ag: qHTS of D3 Dopamine Receptor Agonist: qHTS; hit rate 0.58% among 410,000; D(3) dopamine receptor (Homo sapiens), P35462; max activation, %; D3R DiscoveRx beta-arrestin cells, luminescence, 90 min; AID 652048, 2013; in the data active = max activation above about 30%
Target sequence (P35462 whole entry, looked up): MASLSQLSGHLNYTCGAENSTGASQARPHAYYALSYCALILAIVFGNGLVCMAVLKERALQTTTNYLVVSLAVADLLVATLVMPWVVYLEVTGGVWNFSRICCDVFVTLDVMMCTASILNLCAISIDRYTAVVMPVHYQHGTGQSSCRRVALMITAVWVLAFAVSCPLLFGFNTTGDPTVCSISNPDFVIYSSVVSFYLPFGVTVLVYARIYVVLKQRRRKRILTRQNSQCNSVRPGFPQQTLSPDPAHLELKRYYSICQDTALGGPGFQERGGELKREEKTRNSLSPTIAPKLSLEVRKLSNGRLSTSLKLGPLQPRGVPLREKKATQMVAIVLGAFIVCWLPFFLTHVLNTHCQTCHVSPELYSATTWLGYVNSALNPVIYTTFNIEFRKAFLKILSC
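Cells at 1500/well, incubated overnight, then treated with pinned compounds (dopamine as control) for 90 min at 37 degrees C. DiscoveRx reagent added for 30 - 60 minutes at room temperature; luminescence read.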
D1 agonist: Allosteric Agonists of the Human D1 Dopamine Receptor: qHTS. D(1A) dopamine receptor (Homo sapiens), P21728. HEK293 T-REx D1 cells, calcium flux, agonist mode. activation, % at 2 µM. hit rate 1% among 360,000. AID 504660, 2011; in the data active = activation above about 30%
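Inducible HEK293 T-REx D1 cells, force-coupled to calcium signalling, were plated at 4000 cells/well with tetracycline and held overnight at 30 C. After no-wash calcium dye loading, compound-evoked calcium rise over 180 s flagged agonists.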
D3 antag: qHTS of D3 Dopamine Receptor Antagonist: qHTS | hit rate 2.5% among 360,000 | D(3) dopamine receptor (Homo sapiens), P35462 | AID 652054, 2013 | D3R cells, DiscoveRx beta-arrestin luminescence, antagonist mode; hits give low values | max response, negative = inhibition, %; in the data active = max response below about -50%; inconclusive = no clear call, values can overlap the other calls
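Cells expressing the human receptor were seeded at 1500 cells/well, incubated overnight at 37 degrees C in 5% CO2, then exposed to library compounds with dopamine controls for 90 minutes at 37 degrees C before luminescent detection.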
ERG-DNA inh: qHTS for Small Molecule Inhibitors of the ERG Ets/DNA interaction. Transcriptional regulator ERG (Homo sapiens), P11308. fluorescence polarization, His-ERG Ets domain / labelled DNA. hit rate 0.028% among 370,000. Potency, µM (top dose mostly 76.9 µM), hits mostly inhibitors; active = well fitted inhibition curve with a large enough effect in the polarisation, with a control signal flat; inconclusive = small, poorly fitted or top-dose-only effect, or effect the other way, or a change in a side signal; inactive = no such curve, though single readings can be large or run the other way; the % refers to the polarisation;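 also: polarization taken with two DNA probes labelled with fluorescein and Texas red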
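His-tagged ERG Ets domain (1 uM in the protein solution; 300mM KCl, 50mM Tris-HCl, 1mM EDTA, 1mM DTT, pH 7.5) received compound, then a probe mix of 5 nM fluorescein-DNA and 100nM Texas-615-DNA. Fluorescence polarization was read for both dyes.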
D1 potentiator: Potentiators of Human D1 Dopamine Receptor: qHTS | HEK293 TREx D1 cells, calcium flux, dopamine EC20 potentiation | potentiation, % at 10 µM | hit rate 0.036% among 360,000; in the data active = potentiation above about 30%
Hits are given with their value; . = inactive; ? = inconclusive; / = not tested or not shown. A selection: hits, their analogues and other compounds. The true share with any hit is near 6.1%.

SMILES	D1 antag	D3 ag	D1 agonist	D3 antag	ERG-DNA inh	D1 potentiator
O=C(CSc1ccc(Cl)cc1)c1ccco1	.	.	.	-74.4	.	.
Cc1sc2nc(C)n(/N=C/c3ccc(O)cc3O)c(=O)c2c1C	-84	.	.	.	.	.
CCN1CCN(CC(=O)N2N=CCC2c2ccccc2)CC1 (stereo not drawn)	.	.	.	-50.6	.	.
Cc1oc(-c2ccc(F)cc2F)nc1CN1CCN(C(=O)c2ccco2)CC1	/	.	/	.	/	/
Nc1ccc2nc3c(=O)n(C4CCCCC4)c(=O)[nH]c3nc2c1	.	.	276	.	?	.
COc1cccc(C(=O)Nc2ccc3nc4n(c(=O)c3c2)CCCC4)c1	.	.	.	.	.	.
O=C(CSc1nc(-c2ccccc2)cc(=O)[nH]1)N1CCOCC1	.	.	.	.	.	.
O=C(Nc1ccccc1Oc1cccnc1)C1CCCN(C/C=C/c2ccccc2)C1 (stereo not drawn)	.	.	.	-60.5	.	.
O=C1c2ccccc2NC(c2cccc(F)c2)N1Cc1ccccc1 (stereo not drawn)	.	.	.	.	.	.
COc1ccc(NC(=O)c2cc3c(=O)n(C)c4ccccc4c3s2)cc1Cl	-68	.	.	/	.	.
O=C(OCCN1CCCCC1)c1ccccc1Cl	.	.	.	-68	.	.
O=C(c1ccc2ccccc2c1)N1CCN(S(=O)(=O)/C=C/c2ccccc2)CC1	.	.	.	.	.	.
CC(=O)c1c(N2CCN(c3ccccc3)CC2)nc(=S)n(-c2ccccc2)c1C	.	.	.	-53	.	.
CC(=O)N1CCCc2cc(S(=O)(=O)N3CCCC(C(=O)Nc4cccc(F)c4)C3)ccc21 (stereo not drawn)	.	.	.	.	.	.
CCCn1c(CCC(=O)O)ccc1-c1cccs1	.	.	.	.	.	.
O=S(=O)(c1ccccc1)c1nc(-c2ccc(Cl)cc2)oc1NCCCN1CCOCC1	.	.	.	?	.	.
O=C(NCCCN1CCOCC1)c1ccc(CSc2ccc(Cl)cc2)cc1	-35	.	.	.	?	.
O=C(CSc1nc2ccccc2o1)Nc1ccccc1	-36.6	.	.	.	.	.
Cc1cc(OCC(=O)N2CCOCC2)c(C(C)C)cc1Cl	.	.	.	-76.6	.	.
COC(=O)CSC1=C(C#N)C(=O)NC(c2ccccc2)S1 (stereo not drawn)	.	.	.	-74	.	.
CCOC(=O)c1cc2c(C)n(-c3ccc(N(C)C)cc3)c(C)c2cc(C(=O)OCC)c1=O	.	57	.	.	.	.
Cc1ccc(-c2csc3n[nH]c(=S)n23)cc1	.	.	.	-100	.	.
Cc1cc(NC(=O)CSc2nnc(-c3cccc(Cl)c3)o2)no1	.	.	.	.	.	.
COc1cccc(/C=N/NC(=O)c2[nH]c(C)c(C(=O)N/N=C/c3cccc(OC)c3O)c2C)c1O	-77	.	.	.	.	.
O=C(NCC(=O)N(Cc1ccco1)C(C(=O)NC1CCCCC1)c1ccncc1)c1cccs1 (stereo not drawn)	.	.	.	.	.	.
SMILES	D1 antag	D3 ag	D1 agonist	D3 antag	ERG-DNA inh	D1 potentiator
CCN(Cc1cc2ccccc2[nH]c1=O)S(=O)(=O)c1ccc(OC)cc1	-39	.	.	.	.	.
Oc1cc(Cc2ccccc2)cnc1CN1CCOCC1	.	.	.	.	.	.
CC(C)Nc1nc(NC(C)C)nc(N(C)N)n1	.	.	.	-53.0	.	.
CCOC(=O)N1CCN(CCC(=O)Nc2cccc(Br)c2)CC1	.	.	.	.	.	.
COc1cc2c(cc1OC)CN(C(=O)c1cc(COc3ccccc3SC)on1)CC2	/	.	/	.	/	/
COc1ccc2cc(CN(C(=O)Nc3ccccc3OC)C3CCCC3)c(=O)[nH]c2c1	-33	.	.	.	.	.
CC1(C)C[C@@H]2C[C@@](C)(CN2C(=O)c2ccccc2)C1	.	.	.	.	.	.
CSc1ccccc1C(=O)Nc1cc(C)ccc1C	.	.	.	.	.	.
Cc1cn([C@H]2C[C@H](O)[C@@H](CNC/C=C/c3ccccc3[N+](=O)[O-])O2)c(=O)[nH]c1=O	/	74	/	.	/	/
CN(C)CC(CCC(CN(C)C)C(O)(c1ccccc1)c1ccccc1)C(O)(c1ccccc1)c1ccccc1 (stereo not drawn)	-41.4	.	.	?	.	.
CC(NC(=O)c1cccc(S(=O)(=O)N(C)C)c1)c1nc2ccccc2[nH]1 (stereo not drawn)	.	.	.	.	.	.
CC(NC(=O)NC1CCCCC1)C(c1cccs1)N1CCN(Cc2ccccc2)CC1 (stereo not drawn)	.	.	.	.	.	.
O=S(=O)(Nc1ccc(-c2ccc(N3CCCC3)nn2)cc1)c1ccc(Br)cc1	.	.	.	/	.	.
CCc1cccc(NS(=O)(=O)c2c(C)nc3scc(C)n3c2=O)c1	.	.	.	.	.	.
CCN1c2ccccc2-c2nc(SCC(=O)Nc3cc(OC)cc(OC)c3)ncc2S1(=O)=O	.	.	.	/	.	.
COc1ccc(CCNC(=O)Cc2c(C)c3cc(OC)c(OC)cc3oc2=O)cc1	.	.	.	/	.	.
CCc1ccccc1NC(=O)CN1C(=O)c2cccnc2Oc2ccc(Cl)cc21	-36.0	.	.	/	.	.
COc1ccc2oc(C(F)(F)C(F)(F)F)cc(=O)c2c1	.	.	.	.	.	.
CCOC(=O)N1CCC(Nc2c(Nc3ccc(C)c(C)c3)c(=O)c2=O)CC1	.	.	.	-71.3	.	.
O=C(CCN1CCOCC1)NNC(=S)NC(=O)c1ccccc1	.	.	.	.	.	.

Screening data as filed in PubChem BioAssay.
